An excerpt weighted towards active compounds, which were near 1.2% of everything screened.
GSH fluor: compound fluoresces at 488/530 nm on GSH beads; fluorescence (KMESF) at 10 µM; hit rate 0.25% among 190,000; AID 1776; GSH beads flow cytometry, compound fluorescence 488/530 nm; stronger effect = higher value; in the data active means fluorescence above about 89;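 further: glutathione beads carrying GST-tagged Bcl family fusion proteins plus one bare bead set; values are compound well signal with DMSO vehicle wells as background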
RGS7-Gao reg: modulates binding of RGS7 to human Galphao. P09471. Multiplexed bead flow cytometry; actives lie on both sides. binding response (% of control), % at 10 µM. hit rate 0.35% among 220,000. AID 1439; in the data active means binding response below about 49% or above about 150%; inconclusive means no clear call, values can overlap the other calls; inactive means in between;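 further: fluorescent Galphao held in activated GDP-AlF4 state binding bead-coupled RGS7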
RGS16-Gao: regulators of human RGS16-Galphao interaction; O15492+P09471; bead-based flow cytometry RGS16-Galphao binding, fluorescence; actives lie on both sides; binding response (% of control), % at 10 µM; hit rate 0.38% among 220,000; AID 1441; call rule not given here;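 further: Galphao activated by GDP with aluminum fluoride before binding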
Target sequence (O15492 whole entry, looked up): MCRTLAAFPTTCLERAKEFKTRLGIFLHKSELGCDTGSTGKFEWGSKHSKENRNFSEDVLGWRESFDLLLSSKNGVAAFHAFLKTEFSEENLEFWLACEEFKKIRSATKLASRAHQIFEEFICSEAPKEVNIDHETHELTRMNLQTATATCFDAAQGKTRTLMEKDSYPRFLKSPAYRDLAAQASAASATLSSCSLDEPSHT
Target sequence (P09471 whole entry, looked up): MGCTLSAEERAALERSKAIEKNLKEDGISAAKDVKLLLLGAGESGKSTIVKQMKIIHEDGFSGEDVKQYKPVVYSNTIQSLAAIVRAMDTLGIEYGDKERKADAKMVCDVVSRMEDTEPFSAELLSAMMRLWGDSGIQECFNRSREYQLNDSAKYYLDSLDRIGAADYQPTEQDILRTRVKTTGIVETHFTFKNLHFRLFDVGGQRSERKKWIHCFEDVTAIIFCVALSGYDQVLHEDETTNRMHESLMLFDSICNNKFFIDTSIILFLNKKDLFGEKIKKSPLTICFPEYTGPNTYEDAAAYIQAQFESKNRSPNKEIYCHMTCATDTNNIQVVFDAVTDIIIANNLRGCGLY
RGS8-Gao reg: human RGS8-Galphao interaction regulation; response (percent of control binding), % at 10 µM; P09471; hit rate 0.34% among 220,000; AID 1423; multiplexed bead flow cytometry, RGS8-Galphao binding; actives lie on both sides; in the data active means response below about 60% or above about 140%; inactive means in between;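 further: Galphao activated as the GDP aluminium fluoride complex binding bead-coupled RGS8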
Avidin fluor: compound fluoresces at 488/530 nm on avidin beads. compound fluorescence 488/530 nm, flow cytometry; stronger effect = higher value. hit rate 0.38% among 220,000. fluorescence (KMESF) at 10 µM. AID 1775; in the data active means fluorescence above about 47
RGS4-Gao reg: human RGS4-Galphao interaction regulation | binding response (% of control), % at 10 µM | AID 1415 | P09471 | Multiplexed bead flow cytometry, RGS4-Galphao binding; actives lie on both sides | hit rate 0.33% among 220,000; in the data active means binding response below about 49% or above about 150%; inactive means in between;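 further: fluorescent Galphao activated with aluminum fluoride binding bead-coupled RGS4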
Starred values were filed as active, the others as inactive; ? = inconclusive; . = no result shown; + = active, no number; [ ] = dose if it differs, or a comment.

SMILES	GSH fluor	RGS7-Gao reg	RGS16-Gao	RGS8-Gao reg	Avidin fluor	RGS4-Gao reg
CCn1c(SCC(=O)N2CCN(c3ccccc3)CC2)nnc1-c1ccncc1	148*	101.2	95.4	98.7	4	98.2
CC(=O)NCCNS(=O)(=O)c1ccc(C)c([N+](=O)[O-])c1	.	117.7	112.6	107.8	5	115.4
Cc1noc(/C=C/c2ccc(-c3ccccc3Cl)o2)c1[N+](=O)[O-]	30	114.9	110.8	99.0	57*	111.0
CCCCc1ccc(NC(=O)c2cnccn2)cc1	13	100.7	104.1	104.0	12	102.0
Cc1ccc2oc(C(=O)NCc3ccc4c(c3)OCO4)c(C)c2c1	10	99.8	100.5	101.2	7	100.8
O=C(N/N=C/c1ccc(-c2ccc(S(=O)(=O)Nc3ncccn3)cc2)o1)c1cc2ccccc2cc1O	28	102.5	100.8	100.3	50*	112.3
NCC12CC3CC(CC(O)(C3)C1)C2	262*	101.4	102.3	102.8	7	103.0
CC(C)=CC(=O)OCC(=O)Nc1nc(C)c(Cl)cc1Cl	273*	101.3	108.0	102.1	8	101.0
Cc1nc(Br)c(Br)c(C)c1Br	.	?	94.9	97.4	.	96.3
C(=N\c1nc2ccccc2n1CCN1CCCCC1)/c1ccc2c(c1)OCO2	24	96.7	99.9	104.9	11	100.2
CCN1/C(=C/C=C/c2oc3ccc(-c4ccccc4)cc3[n+]2CC)Oc2ccc(-c3ccccc3)cc21	640*	+[activator]	+[activator]	300.3*[activator]	994*	+[activator]
C=CCN(C(=O)Nc1ccc(Cl)cc1)C1CC(=O)N(c2ccc(OC)cc2)C1=O (configuration not stated)	7	100.4	96.7	99.0	9	100.8
CC(O)c1cccc(NC(=O)CCC(=O)O)c1 (configuration not stated)	261*	101.6	101.2	98.2	6	98.9
O=C(NCCCN1CCN(c2ccc(F)cc2)CC1)c1cccc(N2CCCC2=O)c1	16	89.1	89.0	97.6	23	91.9
CCc1nnc(NC(=O)CSc2nnc(CCc3nc4ccccc4[nH]3)n2C)s1	286*	98.7	103.1	99.0	7	99.4
O=C(CNc1ccccc1)NN=C1CCCC1	11	98.9	101.2	101.5	21	105.2
O=C(O)Cc1csc(NC(=O)c2ccco2)n1	276*	103.4	96.0	98.3	7	101.3
Cc1ccc(CNC(=O)COC(=O)c2cnc(C)cn2)cc1	16	?	101.7	103.8	9	102.4
O=C(NC1CC1)C1CCN(C2CCN(C(=O)c3ccc4cccc(F)c4n3)CC2)CC1	9	86.6	97.5	99.3	8	94.2
COc1ccc(OC)c(NC(=O)COC(=O)c2ccc(S(=O)(=O)N3CCOCC3)cc2)c1	276*	98.7	102.1	100.0	7	98.8
CCN(CC)c1ccc(N=Cc2ccccc2[N+](=O)[O-])cc1	9	94.8	58.1	84.3	2	93.0
CC12CCC(C(=O)Nc3cccc(Cl)c3)(C(Br)C1=O)C2(C)C (configuration not stated)	9	109.1	115.4	105.3	16	107.4
CCc1ccccc1NC(=O)Cn1cccc1C1=NC(c2ccccc2)CO1 (configuration not stated)	21	127.3	110.2	101.8	51*	106.0
CC1(C)Cc2c(sc3nnn(CC(=O)Nc4ccccc4)c(=O)c23)CO1	.	?	91.9	94.5	92*	126.9
CCOC(=O)c1c(-c2cccc3ccccc23)csc1NC(=O)C1C2CCC(O2)C1C(=O)O (configuration not stated)	18	96.8	98.9	99.4	15	97.7
SMILES	GSH fluor	RGS7-Gao reg	RGS16-Gao	RGS8-Gao reg	Avidin fluor	RGS4-Gao reg
CCCOC(=O)c1ccc(NC(=O)C2C3C=CC(O3)C2C(=O)O)cc1 (configuration not stated)	244*	110.3	179.4	119.0	4	116.0
S=c1[nH]nc(-c2ccccn2)n1/N=C/c1ccc(-c2ccccc2Br)o1	14	?	95.3	97.2	11	101.6
CC(C)(CNS(=O)(=O)c1ccc(F)cc1)CNS(=O)(=O)c1ccc(F)cc1	38	114.2	103.8	101.0	51*	106.7
CC(C)n1c(C(F)(F)F)nc2cc(C(=O)N3CCCCC3)ccc21	.	?	101.9	104.2	4	100.5
CC(C)N(C)NC(=S)Nc1ccccc1	332*	93.5	84.5	95.8	7	92.7
Cc1ccc2c(c1)NC(=O)C(CC(=O)NCc1ccc(F)cc1)O2 (configuration not stated)	21	104.1	101.8	102.3	8	101.3
COc1ccc(-c2cc(-c3ccccc3)nc(SCC(=O)Nc3nccs3)c2C#N)cc1	14	112.8	121.5	105.0	56*	110.2
Cc1cc(C(=O)N2CCN(C(c3ccccc3)c3ccccc3)CC2)no1	50	116.9	133.1	103.8	52*	120.1
COc1cc(-c2c(C#N)c(=O)[nH]c3c2c(C)nn3-c2ccccc2)ccc1O	17	108.6	101.5	101.6	48*	102.8
O=S(=O)(NCCNS(=O)(=O)c1ccc(F)cc1)c1ccc(F)cc1	41	97.1	95.3	103.1	8	102.0
CC(=O)Nc1ccc2c(c1)C(=O)c1ccccc1C2=O	27	113.9	100.7	101.4	59*	106.2
Cc1cnc(NC(=O)CSc2nnc(-c3cccs3)n2C)s1	269*	93.8	92.1	95.5	7	89.8
O=C(COC(=O)CCc1nc2ccccc2c(=O)[nH]1)Nc1ccc(Cl)cn1	.	?	93.5	91.5	49*	125.8
CC1(C)CC(=O)C(=C2SCCCS2)C(=O)C1	156*	95.4	97.2	99.6	14	98.3
